Assay outcomes (PubChem)
Hits are enriched below; roughly 12% of the tested compounds scored in any of these assays.
BAZ2B inh: qHTS Assay for Inhibitors of BAZ2B | AlphaScreen BAZ2B-H3K14Ac peptide displacement | Bromodomain adjacent to zinc finger domain protein 2B (Homo sapiens), Q9UIF8 | Potency, µM (highest dose often 114 µM), inactives show at the top dose activity change, negative = inhibition, hits mostly inhibitors | actives 4.4% (n = 360,000); also: % is scaled to controls: 0 for no effect and ±100 for the full control effect; nearly all actives have a fitted effect of over 60% in size
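BAZ2B 50 nM plus b-H3(5-23)K14Ac 50 nM, PBS pH 7.4/0.01% Tween-20, 30 min RT; compound added (max 110 uM), 30 min RT; streptavidin donor/Ni-chelate acceptor beads 10 ug/mL final, 20 min dark; AlphaScreen read.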
G9a block: qHTS Assay for Inhibitors of Histone Lysine Methyltransferase G9a; AID 504332, 2011; actives 8.8% (n = 350,000); G9a H3K9 monomethylation, AlphaScreen, 2 h; Potency, µM (series often up to 102 µM), without a hit: at the top dose activity, negative = inhibition, hits mostly inhibitors; also: % is scaled to controls: 0 for no effect and ±100 for the full control effect; nearly all actives have a fitted effect of over 75% in size
Target sequence (Q96KQ7 913-1193 limits assumed): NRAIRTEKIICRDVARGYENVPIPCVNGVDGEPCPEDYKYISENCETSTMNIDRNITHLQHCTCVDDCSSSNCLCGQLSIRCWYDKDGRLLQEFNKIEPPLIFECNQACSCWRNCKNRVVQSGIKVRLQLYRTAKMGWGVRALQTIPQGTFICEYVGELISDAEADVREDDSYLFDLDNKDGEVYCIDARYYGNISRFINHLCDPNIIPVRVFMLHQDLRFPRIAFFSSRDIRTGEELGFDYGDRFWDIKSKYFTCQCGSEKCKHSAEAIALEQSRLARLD
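AlphaScreen read-out: biotin-H3K9 peptide (500 nM) methylation by 20 nM enzyme with 20 uM SAM, 2 h at room temperature after 15 min compound preincubation; anti-monomethyl H3K9 antibody plus donor/acceptor beads, 10 min dark.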
HP1b chromo inh: HTS for Inhibitors of HP1-beta Chromodomain Interactions with Methylated Histone Tails. AID 540317, 2011. actives 0.56% (n = 390,000). Potency, µM (series often up to 114 µM), for inactives: top-dose activity change, negative = inhibition, usual class: inhibitors. AlphaScreen HP1-beta / biotin-H3K9me3 peptide binding; also: nearly all actives have a fitted effect of over 70% in size
Target sequence (P83916 whole entry, looked up): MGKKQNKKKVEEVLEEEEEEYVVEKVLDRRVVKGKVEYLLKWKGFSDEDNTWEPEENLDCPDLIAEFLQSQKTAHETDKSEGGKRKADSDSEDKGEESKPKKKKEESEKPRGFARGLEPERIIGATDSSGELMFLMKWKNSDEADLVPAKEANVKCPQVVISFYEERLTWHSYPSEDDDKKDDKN
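Compound inhibition of the preformed complex between 50 nM HP1-beta and 50 nM biotinylated H3K9me3 peptide was read by AlphaScreen. Buffer was PBS pH 7.4 with 0.01% Tween-20. Incubations ran 30 min at room temperature, with 10 ug/mL donor/acceptor beads.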
JMJD2A Tudor: qHTS Assay for Inhibitors of JMJD2A-Tudor Domain; AID 504339, 2011; Potency, µM (titrated, usually from 114 µM), for inactives: at the highest dose activity change, negative = inhibition, most hits filed as inhibitors; Lysine-specific demethylase 4A (Homo sapiens), O75164; actives 4.4% (n = 390,000); AlphaScreen JMJD2A-Tudor / H3K4me3 peptide binding; also: % is scaled to controls: 0 for no effect and ±100 for the full control effect; nearly all actives have a fitted effect of over 50% in size
Sfp inh: qHTS Assay for Inhibitors of Bacillus subtilis Sfp phosphopantetheinyl transferase (PPTase) | 4'-phosphopantetheinyl transferase ffp (Bacillus subtilis), Q9F4F7 | AID 1490, 2009 | Biochemical Sfp PPTase activity, qHTS | Potency, µM, inactives show largest response in the series, negative = inhibition, hits mostly inhibitors | actives 3.5% (n = 310,000);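 also: the enzyme is Sfp with the accession as filed and its product quenches rhodamine fluorescence; 0% = enzyme reaction without inhibitor and -100% = no enzyme wells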
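With Hepes-Na pH 7.6 buffer containing 10 mM MgCl2, Sfp (15 nM) modified BHQ-2-YbbR (12.5 uM) using rhodamine-CoA (5 uM). Two reads 30 minutes apart at 525/598 nm yielded each well's rate.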
The depositor's hits bear a star; [ ] = remark or other dose. Calls follow the shape of the dose curve; as a rule, active = well fitted curve in the direction sought with a large enough effect; inconclusive = small, poorly fitted or top-dose-only effect, or another doubt; inactive = no such curve, though single readings can be large; an effect the other way counts as inactive or inconclusive. Potency is read from the fitted curve at half-maximal effect.

Screening Cc1cc(C(=O)OCC(=O)N2CC(=O)Nc3ccccc32)c(C)n1-c1ccccc1 returned BAZ2B inh 50µM*, G9a block inconclusive, HP1b chromo inh inconclusive, JMJD2A Tudor 56µM* and Sfp inh -8%.
CS(=O)(=O)c1ccccc1-c1csc(N2CCC(C(N)=O)CC2)n1 was read as BAZ2B inh 7%, G9a block 5%[12.7 µM], HP1b chromo inh -8% and JMJD2A Tudor inconclusive.
COc1ccc(/C=N/n2c(-c3n[nH]c4c3CCC4)n[nH]c2=S)c(OC)c1OC was read as BAZ2B inh -10%, G9a block 1.3µM*, HP1b chromo inh inconclusive, JMJD2A Tudor 4.5µM* and Sfp inh -20%.
For O=C(NC(=S)NNC(=O)[C@H]1C[C@@H]1c1ccccc1)c1ccc(F)cc1 the results were BAZ2B inh 2%, HP1b chromo inh -5%, JMJD2A Tudor -20% and Sfp inh inconclusive.
Screening Cc1cc(Cl)c(OCCOCCN2CCNCC2)c(Cl)c1 returned HP1b chromo inh 31% and JMJD2A Tudor -5%.
Screening O=C(O)c1ccccc1Sc1c([N+](=O)[O-])cc(C(F)(F)F)cc1[N+](=O)[O-] returned G9a block -32%, HP1b chromo inh 76%, JMJD2A Tudor -9%[11.4 µM] and Sfp inh -8%.
Screening O=C(O)c1ccc(S(=O)(=O)Nc2ccc3c(c2)OCCO3)cc1 returned BAZ2B inh 2%, G9a block 6%, HP1b chromo inh 40%, JMJD2A Tudor 4% and Sfp inh -7%.
CC(C)c1ccc(C(C)NCCS(=O)(=O)c2ccc(Cl)cc2)cc1 (stereo unspecified) was read as BAZ2B inh -4%, G9a block 31%, HP1b chromo inh 53%, JMJD2A Tudor -6% and Sfp inh 11%.
COc1cc(Cl)c(C)cc1NC(=O)CN1C(=O)C2CCCCC2C1=O (stereo unspecified) was read as BAZ2B inh -2%, G9a block -3%[12.7 µM], HP1b chromo inh 24% and JMJD2A Tudor -10%.
Screening CC(=O)NC(=O)COC(=O)c1ccc2ncsc2c1 returned BAZ2B inh 8%, G9a block 56µM*, HP1b chromo inh 38%, JMJD2A Tudor -15% and Sfp inh 0%.
O=C(O)c1ccc(CNc2ccccc2C(=O)O)cc1 was read as BAZ2B inh inconclusive, G9a block inconclusive, HP1b chromo inh 8%, JMJD2A Tudor 56µM* and Sfp inh -8%.
CCCCC(c1nnnn1C(C)C)N1CCN(C(=O)c2ccco2)CC1 (stereo unspecified) was read as BAZ2B inh -9%, G9a block 50µM*, HP1b chromo inh 26%, JMJD2A Tudor inconclusive and Sfp inh -24%.
COc1ccccc1Nc1cc(C)nc2c(C)ccc([N+](=O)[O-])c12 was read as BAZ2B inh 11µM*, G9a block 25µM*, HP1b chromo inh 16µM*, JMJD2A Tudor 10µM* and Sfp inh -9%.
For O=C(NC(=S)NNC(=O)c1cccs1)c1ccco1 the results were BAZ2B inh 79%[57.1 µM], G9a block inconclusive, HP1b chromo inh 33%, JMJD2A Tudor 2% and Sfp inh 79µM*.
Screening N#CCc1ccc(Oc2ncc(C(F)(F)F)cc2Cl)cc1 returned BAZ2B inh 33%, G9a block 48%, HP1b chromo inh -7%, JMJD2A Tudor 0% and Sfp inh 8%.
`COc1cc(-c2cc(OC)c3c(C)oc(C)c3c(=O)c2)ccc1OC(=O)c1cccc(Cl)c1` gave BAZ2B inh 79µM*, G9a block -53%[59 µM], HP1b chromo inh 2% and JMJD2A Tudor inconclusive.
Screening CCOc1cc(N2CCOCC2)c(OCC)cc1NC(=O)CSc1ccccc1C(=O)O returned BAZ2B inh 79µM*, G9a block 7.9µM*, HP1b chromo inh 13% and JMJD2A Tudor -33%.
`O=C(Cn1cc(C(F)(F)F)ccc1=O)N1CCc2ccccc2C1` gave BAZ2B inh 1%, G9a block -8%[12.7 µM], HP1b chromo inh 35% and JMJD2A Tudor -8%.
COc1ccc(CCn2c(-n3nc(C)cc3C)nc3c2c(=O)[nH]c(=O)n3C)cc1 was read as HP1b chromo inh -14% and JMJD2A Tudor 3.2µM*.
